# Among all 69,000 compounds or so, about 1,000 (1.4%) showed an effect of 50% or more. This excerpt belongs to a sample that is enriched for strong results.
# Tested on: Leishmania donovani
# Assay: Leishmania intramacrophage assay
# Format: functional, organism-based
# Set-up: scale not given: in the data most compounds retested in dose-response had high values
compound,measurement,setting,value
O=C(NCCSCc1ccco1)c1ccc(N2CCOCC2)cc1,Percent Effect,"30.3 µM, […]",-4.352%
CCc1nnc2n1CCN(C(=O)c1nc(-c3ccco3)sc1C)C2,Percent Effect,30 µM,1.353%
O=C(O)C(F)(F)F.O=C(c1ccoc1)N1C[C@@H]2OCCN(c3ncccn3)[C@@H]2C1,Percent Effect,"30.3 µM, […]",10.14%
CCc1nccn1-c1nccnc1C1CCCN(C(=O)COC)C1 (configuration not stated),Percent Effect,"30.3 µM, […]",11.67%
Cc1cc(=O)[nH]c(NCCNC(=O)C(c2ccc(F)cc2)N(C)C)n1 (configuration not stated),Percent Effect,"30 µM, 30.03 µM",-13%
OCC1(NCc2cnc(-c3cccs3)s2)CCOCC1,Percent Effect,"30.3 µM, […]",16.11%
O=C(C1CC=CC1)N1CCC2(CCC(=O)N2Cc2cccc(F)c2)CC1,Percent Effect,"30.3 µM, […]",15.71%
CCOc1ccc(Cl)c(C(=O)NC(Cc2ccccc2)C(N)=O)n1 (configuration not stated),Percent Effect,"30.3 µM, […]",6.553%
CN(C)S(=O)(=O)CCCOc1cccc(-n2ccnc2)c1,Percent Effect,"30.3 µM, […]",-0.5544%
CNC(=O)CN(C)C1CCN(c2ccc(Cl)cc2)CC1,Percent Effect,"30.3 µM, […]",24.19%
Cc1ccc(N2CCC(N3C[C@@H](CN(C)C)[C@@H](CO)C3)CC2)cc1,Percent Effect,"30.3 µM, […]",38.77%
CN(C)C[C@@H]1CN(C2CCN(c3ccc(Cl)cc3)CC2)C[C@@H]1CO,Percent Effect,"30.3 µM, […]",93.76%
OC(COCc1cccs1)Cn1cc(Cl)cn1 (configuration not stated),Percent Effect,"30.3 µM, […]",11.71%
O=C(c1csc2nc(-c3ccc(Cl)cc3)cn12)N1CCCC(CO)C1 (configuration not stated),Percent Effect,"30.3 µM, […]",-3.231%
CCC1CN(C(=O)c2csc3nc(-c4ccc(Cl)cc4)cn23)CCN1 (configuration not stated),Percent Effect,"30.3 µM, […]",94.25%
CC(C)N1CCN(C(=O)c2csc3nc(-c4ccc(Cl)cc4)cn23)CC1,Percent Effect,"30.3 µM, […]",11.51%
CN(CC1CCOCC1)C(=O)NCCCN1CCCCC1,Percent Effect,"30.3 µM, […]",19.46%
O=C(c1ccncc1)N1CCC(c2nc(O)cc(-c3cccnc3)n2)C1 (configuration not stated),Percent Effect,"30 µM, 30.03 µM",-2.25%
CN(C)CC1(O)CCN(C(=O)Cc2ccc(Cl)c(Cl)c2)C1 (configuration not stated),Percent Effect,"30.3 µM, […]",1.329%
Cc1cc2occ(CC(=O)N3CCC(O)(CN(C)C)C3)c2cc1Cl (configuration not stated),Percent Effect,"30.3 µM, […]",50.58%
Cc1cc2occ(CC(=O)N3CCC4(CCCN(C)C4=O)C3)c2cc1Cl (configuration not stated),Percent Effect,"30.3 µM, […]",10.63%
O=C(O)[C@@H]1CCN(C(=O)Cc2ccccn2)[C@@H]1c1ccc(F)cc1,Percent Effect,"30.3 µM, […]",8.228%
CCO[C@H]1C[C@@H](O)C12CCN(C(=O)CC(F)(F)F)CC2,Percent Effect,"30.3 µM, […]",-0.6132%
COCCNC(=O)c1sc2ccccc2c1C1CCC(CN)CC1.Cl (configuration not stated),Percent Effect,"30.3 µM, […]",18.8%
CN(C)CCNC(=O)c1sc2ccccc2c1C1CCC(CN)CC1.Cl (configuration not stated),Percent Effect,"30.3 µM, […]",63.37%
Cl.NCC1CCC(c2c(C(=O)NCCO)sc3ccccc23)CC1 (configuration not stated),Percent Effect,"30.3 µM, […]",15.08%
COCc1cccc(NS(=O)(=O)c2cc(C(=O)O)cs2)c1,Percent Effect,"30 µM, 30.03 µM",36.6%
CCNc1ncc2c(n1)CN(c1ccc(OC(F)(F)F)cc1)C2=O,Percent Effect,"30.3 µM, […]",23.96%
OC1(CNCc2ccc(F)c(C(F)(F)F)c2)CCOC1 (configuration not stated),Percent Effect,"30.3 µM, […]",25.18%
CN1CCC(O)(CNCc2ccc(F)c(C(F)(F)F)c2)CC1,Percent Effect,"30.3 µM, […]",85.74%
OC1(CNCc2ccc(F)c(C(F)(F)F)c2)CCSCC1,Percent Effect,"30.3 µM, […]",40.38%
CC(C)N1CCN(c2ccc3ccc(C(=O)NC4CCCC4)cn23)CC1.O=C(O)C(F)(F)F,Percent Effect,"30.3 µM, […]",37.85%
N#Cc1cc(F)c(NCCCOCC2CCOC2)c(F)c1 (configuration not stated),Percent Effect,"30.3 µM, […]",29.08%
CCc1c(C)nc(C)nc1N1C[C@@H](CN(CC)CCO)[C@@H](CO)C1,Percent Effect,"30.3 µM, […]",-0.6836%
CCc1c(C)nc(C)nc1N1C[C@@H](CN(C)CCN(C)C)[C@@H](CO)C1,Percent Effect,"30.3 µM, […]",30.66%
CCc1c(C)nc(C)nc1N1C[C@@H](CN(C)C)[C@@H](CO)C1,Percent Effect,"30.3 µM, […]",54.47%
Cn1ccnc1CN1C[C@@H](CN2CCCC2)[C@@H](CO)C1,Percent Effect,"30.3 µM, […]",30.27%
CCN1CC[C@]2(CN(Cc3nccs3)C[C@H]2c2ccccc2)C1=O.O=C(O)C(F)(F)F,Percent Effect,"30.3 µM, […]",23.61%
COc1ccc(-c2n[nH]c(C)c2CC(=O)NCCN2CCOCC2)cc1,Percent Effect,"30.3 µM, […]",-10.63%
Cc1noc(C)c1CS(=O)(=O)C(C)C(=O)N(C)c1ccccc1 (configuration not stated),Percent Effect,"30.3 µM, […]",39.61%
Cc1noc(CS(=O)(=O)C(C)C(=O)N(C)c2ccccc2)n1 (configuration not stated),Percent Effect,"30.3 µM, […]",12.83%
Cc1cc(CS(=O)(=O)C(C)C(=O)N(C)c2ccccc2)on1 (configuration not stated),Percent Effect,"30.3 µM, […]",59.375%
Cc1cc(C)n(CC2CN(Cc3cc(C)on3)CCO2)n1 (configuration not stated),Percent Effect,30 µM,28.82%
O=C(CN1CCOCS1(=O)=O)NCc1ccccc1,Percent Effect,"30.3 µM, […]",-15.82%
COC1COC2(CCN(Cc3ccc4c(c3)OCO4)CC2)C1.O=C(O)C(F)(F)F (configuration not stated),Percent Effect,"30.3 µM, […]",2.758%
CC(C)OCCCN1CCCC(c2nc3ccccc3n2C(C)C)C1 (configuration not stated),Percent Effect,"30 µM, 30.03 µM",51.41%
CC(C)n1c(C2CCCN(CCS(C)(=O)=O)C2)nc2ccccc21 (configuration not stated),Percent Effect,"30 µM, 30.03 µM",13.25%
CC(C)n1c(C2CCCN(CC(N)=O)C2)nc2ccccc21 (configuration not stated),Percent Effect,"30.3 µM, […]",0.009374%
CC(C)c1noc(OCc2cccc(C#N)c2)n1,Percent Effect,"30.3 µM, […]",36.94%
CN1CCN(Cc2noc(-c3cc(-c4ccccc4F)n[nH]3)n2)CC1,Percent Effect,"30.3 µM, […]",-14.35%
c1cc2c(cc1-n1nc(C3CC3)nc1-c1csnn1)OCCO2,Percent Effect,"30.3 µM, […]",-0.4467%
CC(CNC(=O)c1c[nH]nn1)Oc1ccc(Cl)cc1 (configuration not stated),Percent Effect,"30.3 µM, […]",-48.71%
Clc1cccc(C2CCN(c3ncnc4c3CCNC4)C2)c1 (configuration not stated),Percent Effect,"30.3 µM, […]",76.01%
c1ccn2c(C3CCCN(c4ncnc5c4CCNC5)C3)nnc2c1 (configuration not stated),Percent Effect,"30.3 µM, […]",-1.091%
c1cc(C2CCN(c3ncnc4c3CCNCC4)CC2)ccn1,Percent Effect,"30.3 µM, […]",3.191%
c1ccc(C2CCCN(c3ncnc4c3CCNC4)CC2)cc1 (configuration not stated),Percent Effect,"30.3 µM, […]",74.19%
c1ccc2c(c1)CN(c1ncnc3c1CCNC3)CCO2,Percent Effect,"30.3 µM, […]",24.34%
c1ccc(C2CCN(c3ncnc4c3CCNC4)CC2)cc1,Percent Effect,"30.3 µM, […]",29.27%
N#Cc1cc(C(F)(F)F)ccc1NCC1CCS(=O)(=O)CC1,Percent Effect,"30.3 µM, […]",3.711%
O=C(c1cc[nH]n1)N1CCC(c2cc(Nc3ccccn3)n[nH]2)CC1,Percent Effect,"30.3 µM, […]",6.823%
Cc1ccc(NC2CCN(C(=O)c3cccc4[nH]ncc34)CC2)nn1,Percent Effect,"30.3 µM, […]",16.62%
Cc1cc(CCC(=O)N2CC[C@H](O)C2)ccc1Br,Percent Effect,"30.3 µM, […]",-18.41%
Cc1ccccc1C(C)CC(=O)N1CC[C@H](O)C1 (some centres not stated),Percent Effect,"30.3 µM, […]",50.74%
COc1ccccc1C(C)CC(=O)N1CC[C@H](O)C1 (some centres not stated),Percent Effect,"30.3 µM, […]",5.433%
COCCNc1ccccc1CNC(=O)NCc1cnc(C)s1,Percent Effect,"30.3 µM, […]",19.41%
c1cnn(CC2CCCN2Cc2nc(-c3ccoc3)no2)c1 (configuration not stated),Percent Effect,"30 µM, 30.03 µM",-37.38%
Cn1nc(C(=O)NCc2ccccc2C(F)(F)F)c2c1CCS(=O)(=O)C2,Percent Effect,"30.3 µM, […]",36.38%
CCN1CC2(CCCCN2C(=O)c2ccsc2)CC1=O (configuration not stated),Percent Effect,"30.3 µM, […]",22.42%
C=C1C(C)(C)[C@H]2CC[C@]1(C(=O)N1CCC(Cn3cc(CO)nn3)CC1)C2,Percent Effect,"30.3 µM, […]",-11.33%
Cc1nc(CN2CCC23CCN(Cc2ccoc2)CC3)cs1,Percent Effect,"30.3 µM, […]",63.43%
Cc1nc(CN2CCC3(C2)CN(Cc2ccco2)C3)cs1,Percent Effect,"30.3 µM, […]",58.57%
Cc1nc(CN2CCC23CCN(Cc2ccco2)CC3)cs1,Percent Effect,"30.3 µM, […]",53.61%
Cc1nc(CN2C(=O)CCC23CCN(Cc2ccco2)CC3)cs1,Percent Effect,"30.3 µM, […]",23.38%
Cc1nc(CN2CCC3(CCCN(Cc4ccoc4)C3)C2=O)cs1.O=C(O)C(F)(F)F.O=C(O)C(F)(F)F (configuration not stated),Percent Effect,"30.3 µM, […]",15.73%
Cc1nc(CN2CCC3(C2)CN(C(=O)c2ccc[nH]2)C3)cs1,Percent Effect,"30.3 µM, […]",35.81%
Cc1nc(CN2CCC23CCN(C(=O)c2ccco2)CC3)cs1,Percent Effect,"30.3 µM, […]",26.24%
Cc1nc(CN2C(=O)CCC23CCN(Cc2ccoc2)CC3)cs1.O=C(O)C(F)(F)F.O=C(O)C(F)(F)F,Percent Effect,"30.3 µM, […]",9.105%
Cc1nc(CN2CCN(C(=O)CCc3ccco3)CC2)cs1,Percent Effect,30 µM,15.52%
CCCc1nc(CN(CC)C(=O)c2ccc3ncsc3c2)no1,Percent Effect,"30.3 µM, […]",-29.17%
COc1ccc(-c2nccn2CC(O)CN2CCCC2)c(F)c1 (configuration not stated),Percent Effect,"30.3 µM, […]",5.05%
COc1ccc2cnn(CC(=O)NC3CCCCC3)c(=O)c2c1OC,Percent Effect,"30.3 µM, […]",14.43%
CNS(=O)(=O)CCn1cc(-c2ccc(OC)c(OC)c2)nn1,Percent Effect,"30.3 µM, […]",27.44%
CCn1cc2c(n1)C(COC)CN(C(=O)COc1ccccc1C)C2 (configuration not stated),Percent Effect,"30 µM, 30.03 µM",-0.4533%
CC(C)c1ncncc1C(=O)N1CCN(Cc2ccccn2)CC1,Percent Effect,30 µM,24.52%
NC(=O)c1cccc(OCC(=O)NS(=O)(=O)c2ccc3c(c2)CCC3)c1,Percent Effect,30 µM,8.199%
Cc1nn(C)c(N2CCOCC2)c1CNC1COc2ccccc2C1 (configuration not stated),Percent Effect,30 µM,6.69%
CC(=O)NCCCc1ncnn1-c1cccc(Cl)c1,Percent Effect,"30.3 µM, […]",-4.184%
O=C(NCCC(=O)N1CCCc2ccccc21)c1c(F)cccc1F,Percent Effect,30 µM,15.29%
O=C(NCCC(=O)N1CCCc2ccccc21)c1c(O)cc(F)cc1F,Percent Effect,"30 µM, 30.03 µM",50.32%
O=C(NCC(=O)N1CCCc2ccccc21)c1c(O)cc(F)cc1F,Percent Effect,30 µM,16.08%
Cc1ccc(CN2C[C@@H]3[C@@H](C(=O)NCC(C)C)CCS(=O)(=O)[C@@H]3C2)cc1.O=C(O)C(F)(F)F,Percent Effect,"30.3 µM, […]",-6.029%
CCc1nnc(SCC(=O)Nc2cc(C(C)(C)C)nn2C)[nH]1,Percent Effect,"30.3 µM, […]",21.82%
CCc1cc(NC2CCS(=O)(=O)CC2)nc(N2CCCCC2)n1,Percent Effect,"30.3 µM, […]",-6.887%
CCc1cc(NCC(N)=O)nc(N2CCCCC2)n1,Percent Effect,"30.3 µM, […]",21.93%
CCc1cc(NC2CCN(CC(N)=O)CC2)nc(N2CCCCC2)n1,Percent Effect,"30.3 µM, […]",55.44%
CCc1ccsc1C(=O)N1CCN(C(=O)c2ccc(C)o2)CC1,Percent Effect,"30.3 µM, […]",56.23%
CCc1ccsc1C(=O)N1CCS(=O)(=O)CC1,Percent Effect,"30.3 µM, […]",9.315%
COC(=O)c1sccc1CN1CCN(C(=O)c2ccc(C)o2)CC1,Percent Effect,"30.3 µM, […]",23.22%
O=C(c1ccc2[nH]c(=O)[nH]c2c1)N1CCC(Nc2cccnn2)CC1,Percent Effect,30 µM,-0.4678%
Oc1c(F)cc(CNc2cccc(-c3nnc[nH]3)c2)cc1F,Percent Effect,"30.3 µM, […]",16.51%
c1cc(NCc2ccsc2)cc(-c2nnc[nH]2)c1,Percent Effect,"30.3 µM, […]",34.15%
Oc1ccc(Br)c(CNc2cccc(-c3nnc[nH]3)c2)c1,Percent Effect,"30.3 µM, […]",51.72%
